Compound activity: PubChem, several laboratories
ADAM10 inh – inhibits human ADAM10; recombinant ADAM10, EDANS/DABCYL FRET peptide cleavage, 3 h; inhibition, % at 7 µM; actives 0.62% (n = 370,000);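 active means inhibition above a per-campaign cutoff equal to the mean of compounds falling between control-based bounds plus 3 SD, cut at about 20% in these data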;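 further: 0% = DMSO wells while the 100% control is not disclosed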
Target sequence (O14672 214-748 limits assumed): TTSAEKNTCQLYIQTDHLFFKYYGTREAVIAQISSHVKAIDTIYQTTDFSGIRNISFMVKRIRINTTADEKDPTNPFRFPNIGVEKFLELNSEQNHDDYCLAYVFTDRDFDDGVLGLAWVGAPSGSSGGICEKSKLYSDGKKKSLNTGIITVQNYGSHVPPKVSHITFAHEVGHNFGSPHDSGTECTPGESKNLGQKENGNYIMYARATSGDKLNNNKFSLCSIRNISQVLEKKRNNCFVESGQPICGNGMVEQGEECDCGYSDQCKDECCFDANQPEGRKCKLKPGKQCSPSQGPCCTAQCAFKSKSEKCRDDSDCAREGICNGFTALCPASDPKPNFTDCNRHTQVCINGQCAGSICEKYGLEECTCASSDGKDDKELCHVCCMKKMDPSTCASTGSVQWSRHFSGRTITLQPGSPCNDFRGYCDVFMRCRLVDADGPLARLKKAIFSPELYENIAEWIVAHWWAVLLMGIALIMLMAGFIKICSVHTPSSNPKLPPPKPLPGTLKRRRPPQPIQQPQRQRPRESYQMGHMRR
ADAM17 inh – inhibitors of human ADAM17 | inhibition, % at 6.95 µM | AID 720648 | actives 0.83% (n = 370,000) | recombinant ADAM17, EDANS/DABCYL FRET peptide cleavage | P78536;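 active means inhibition above the mean of compounds lying between control limits plus 3 SD, set per campaign, cut at about 8.5% in these data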;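 further: 0% = DMSO-only wells as the low control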
KLK7 zymogen act – activates the human kallikrein-7 zymogen | AID 652039 | purified proKLK7, EDANS-DABCYL substrate fluorescence; 100% is mature enzyme control, 0% vehicle | activation, % at 7 µM | P49862 | actives 0.9% (n = 370,000);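 active means activation above the mean of all tested compounds plus 3 SD, computed per campaign excluding outliers beyond control limits, cut at about 13% in these data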
GRIN3A LBD mod – modulates the human NR3A ligand-binding domain; NR3A LBD differential scanning fluorimetry, Tm shift; 0% = protein alone, 100% = glycine-bound protein; actives 2.5% (n = 340,000); Tm shift relative to glycine control, % at 25 µM;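 active means melting temperature shift of at least 10% of the positive control shift, at one fixed dose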
FAS-TE inh – inhibitors of human fatty acid synthase thioesterase domain | AID 602261 | inhibition, % at 15 µM | actives 0.67% (n = 360,000) | recombinant FAS-TE, OMFH fluorogenic substrate, fluorescence endpoint | P49327;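 active means compounds whose normalised, plate-corrected inhibition of enzyme fluorescence in the single-dose primary screen is 50% or more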;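 further: 0% = DMSO with enzyme and 100% = substrate without enzyme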
ADAM10 confirm – confirmation of inhibitors of human ADAM10. shares compounds with ADAM10 inh. ADAM10 QFRET peptide cleavage, EDANS fluorescence. inhibition, % at 6.95 µM. actives 1% (n = 2,100). AID 743208;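 active means inhibition above about 20% chosen separately for each screening run, limit read from the data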;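 further: 0% = DMSO wells and 100% = marimastat wells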
ADAM17 counter – counter-screen for ADAM10 exosite inhibitors: inhibitors of human ADAM17. shares compounds with ADAM10 inh. ADAM17 QFRET peptide cleavage, EDANS fluorescence. inhibition, % at 6.95 µM. actives 0.5% (n = 2,100);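 active means mean triplicate inhibition above the solvent-only control wells' mean plus 3 SD, cut at about 12% in these data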;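 further: 0% = DMSO wells and 100% = marimastat wells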
Starred values were filed as active, the others as inactive; nt = no result shown; ! = a repeat was not active. Most compounds without a hit are left out; they make up all but 4.6% or so of the library.

SMILES	ADAM10 inh	ADAM17 inh	KLK7 zymogen act	GRIN3A LBD mod	FAS-TE inh	ADAM10 confirm	ADAM17 counter
Cc1cc(C)cc(NC(=S)N2CCN(c3ncccn3)CC2)c1	34.7*	0.5	0.0	0.1	-1.1	2.0	0.3
CCN(Cc1ccccc1)C(=O)C1CCCN(c2ncccn2)C1 (stereo not given)	-23.8	-6.1	1.2	nt	nt	nt	nt
Cc1ccccc1Cn1cc(S(=O)(=O)CC(=O)Nc2nccs2)c2ccccc21	22.9*	2.4	-0.1	-2.5	19.5	3.7	0.3
Cc1cccc(-c2cccc3c4c([nH]c23)[C@@H]2C[C@H](N(C)C(=O)Nc3ccccc3C)[C@H]([C@H](C)O)CN2CC4)c1	-19.9	-3.4	-0.6	nt	nt	nt	nt
Cc1ccc(NC(=O)CN2C(=O)CCSc3ccccc32)cc1C	-6.7	1.5	0.2	nt	nt	nt	nt
Cc1ccc(C)c(S(=O)(=O)N2CCC(c3nc4c(nnn4Cc4ccc5c(c4)OCCO5)c(=O)[nH]3)CC2)c1	23.8*	5.0	-0.2	3.9	69.7*	11.4	3.1
CCOC(=O)c1ccc(N/C=C/C(=O)c2ccc(OC)c(OC)c2)cc1	-23.3	-7.6	-50.4	2.9	17.2	nt	nt
CCOC(=O)c1ccc(N2C(=O)c3n[nH]c(-c4ccco4)c3C2c2ccc([N+](=O)[O-])cc2)cc1 (stereo not given)	23.2*	7.3	-0.1	26.7*	27.2	11.8	3.4
C=CCn1c(C)cc(C(=O)COC(=O)C2CC(=O)N(Cc3ccccc3)C2)c1C (stereo not given)	77.6*	-1.6	0.0	3.3	-3.7	0.3	0.2
CC(C)(C)c1ccc(Cn2nnc3c(=O)[nH]c(C4CCCN(C(=O)c5cccs5)C4)nc32)cc1 (stereo not given)	23.9*	7.8	-0.5	-13.5	-23.9	0.9	0.3
COc1ccccc1C(=O)Nc1ccc(C)cc1C(=O)c1ccccc1	21.5*	7.4	-0.3	0.8	18.8	0.9	1.2
CCOC(=O)[C@H]1[C@H]2COc3cc(OC)ccc3[C@@H]2N2C(=O)CN(Cc3ccccc3)C(=O)[C@@]12C	-4.3	4.7	0.9	-0.6	-1.4	nt	nt
CC(=O)CC[C@H]1CC[C@]2(CCCN(C(=O)c3ccco3)C2)O1	-5.4	-3.5	0.5	nt	nt	nt	nt
O=S1(=O)c2c(F)cccc2O[C@@H](COCc2ccccc2)CN1CCc1ccc(F)cc1	20.7*	8.6	0.4	-1.5	24.4	4.9	1.3
COC(=O)[C@]12C[C@H](CC(=O)NCc3ccccc3)C(=O)N(Cc3ccc4c(c3)OCO4)C1=C[C@H](COCc1ccccc1)O[C@@H]2C	6.3	-0.6	0.5	nt	nt	nt	nt
COC(=O)[C@]12C[C@H](CC(=O)N3CCC(c4ccccc4)CC3)C(=O)N(Cc3ccccc3)C1=C[C@H](C1CCCC1)O[C@@H]2C	7.0	2.3	1.1	nt	nt	nt	nt
CC(NC(=O)c1cccs1)C(S)c1ccccc1 (stereo not given)	34.5*	14.6*	0.2	0.8	-7.0	6.5	1.6
CCOC(=O)[C@]12CCCCC/C=C\1N(Cc1ccc(OC)cc1)C(=O)[C@H]2CC(=O)NCCc1ccccc1OC	4.7	2.7	0.1	nt	nt	nt	nt
CC(C)(C)NC(=O)[C@@H]1C[C@@H]2CCCC[C@@H]2CN1C[C@@H](O)[C@H](Cc1ccccc1)NC(=O)[C@H](CC(N)=O)NC(=O)c1ccc2ccccc2n1	26.3*!	8.2	0.0	-9.3	34.9	1.9	-0.1
Cn1c(=O)c2c(nc(N3CCCCC3)n2CC(O)COc2ccccc2)n(C)c1=O (stereo not given)	20.6*	-0.1	-0.5	-1.2	1.8	-0.6	-0.2
Cc1ccc(-c2cc(-c3nnc(SCC(=O)N4CCOCC4)n3N)[nH]n2)cc1	-1.2	-0.5	0.7	nt	nt	nt	nt
O=C(COC(=O)c1cc(-c2cccs2)nn1-c1ccccc1)Nc1ccc(Cl)c([N+](=O)[O-])c1	20.8*	7.2	-0.3	-1.5	41.3	6.4	2.0
O=C(Nc1ccc(Cl)c([N+](=O)[O-])c1)C(Sc1ccccc1)c1ccccc1 (stereo not given)	26.2*	11.5*	-0.5	27.6*	44.1	8.4	2.9
COc1cc(OC)cc(C(=O)N[C@H](C(=O)OCC(=O)Nc2ccc(C(C)C)cc2)C(C)C)c1	20.6*	4.1	0.1	-2.5	23.6	7.4	1.9
O=C(CCC(=O)N1CCN(S(=O)(=O)c2ccc(Cl)cc2)CC1)Nc1ccc2ccccc2c1	22.3*	6.2	-0.1	-4.1	26.0	4.5	1.6
SMILES	ADAM10 inh	ADAM17 inh	KLK7 zymogen act	GRIN3A LBD mod	FAS-TE inh	ADAM10 confirm	ADAM17 counter
COC(=O)[C@]12C[C@H](CC(=O)NCc3cccs3)C(=O)N(Cc3ccccc3)C1=C[C@H](COCc1ccccc1)O[C@@H]2C	-0.4	-1.5	0.7	nt	nt	nt	nt
COc1ccc(C#CCN(C)/C(N)=N/C(=O)OCc2ccccc2)cc1	4.9	4.1	0.3	nt	nt	nt	nt
COC(=O)C1CN(Cc2cn(CCOC(C)=O)nn2)CCS(=O)(=O)N1Cc1ccc(OC)cc1 (stereo not given)	5.5	2.4	0.2	nt	nt	nt	nt
Cc1ccnc(NCc2cccc3ccccc23)c1	23.0*	1.6	0.4	5.8	7.8	1.8	-0.1
COC(=O)[C@]12C[C@H](CC(=O)N3CCN(C(=O)C4CC4)CC3)C(=O)N(Cc3ccco3)C1=C[C@H](COCc1ccccc1)O[C@@H]2C	-4.8	-3.7	0.4	nt	nt	nt	nt
COC(=O)N1Cc2ccnnc2CC1c1ccccc1-c1ccc(F)cc1 (stereo not given)	-13.2	-6.9	0.3	nt	nt	nt	nt
CC(=O)Nc1ccc(NC(=O)C(C)OC(=O)COc2ccc(Nc3ccccc3)cc2)cc1 (stereo not given)	-1.9	-5.0	0.3	-6.2	-1.8	nt	nt
Cc1cccc(NC(=O)c2nc[nH]c2C(=O)N[C@H](C)c2ccccc2)c1	22.7*	7.4	-0.1	-4.7	23.2	5.8	2.0
CCN(CC)c1ccc(NC(=O)COc2ccccc2C)cc1S(=O)(=O)Nc1ccccc1OC	20.6*	7.9	0.2	6.7	29.9	10.8	3.3
CCn1nc(C)c(C(=O)Nc2cc(Oc3cc(C)cc(C)c3)cc([N+](=O)[O-])c2)c1C	21.2*	5.1	0.2	-1.1	45.8	6.1	2.2
Nc1cc([N+](=O)[O-])cc2oc(-c3ccccc3)cc12	24.8*	4.5	-0.6	6.0	18.0	2.4	1.6
CC(C)n1nccc1N(Cc1ccc(Cl)cc1)S(=O)(=O)c1ccccc1	28.2*	5.8	0.6	-2.8	30.7	1.9	0.7
CCOc1ccc(S(=O)(=O)n2c(C)nc3ccccc32)cc1	7.9	3.3	-0.5	-1.3	-8.4	nt	nt
COc1cccc(C(=O)NNC(=O)C(=O)Nc2ccc(C)c(Cl)c2)c1	65.2*	6.0	-0.2	2.9	-1.6	33.2*	1.0
O=C(O)CCC(=O)Nc1cccc2cccnc12	-10.4	-0.7	-0.3	-0.6	-5.8	nt	nt
